In the library only some 2.7% were active in any assay of this set; here they are far more common.
HEK293 tox: cytotoxic in the GLP-1 receptor inverse agonist counter-screen; 410,000 tested, 0.13% active; AID 624418; HEK293 cAMP-luciferase reporter cells, luminescence, 24 h; Potency, µM (doses to about 38.3 µM), for the others: at the top dose activity change, negative = inhibition, hits mostly inhibitors;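 further: loss of luciferase light is scored as toxicity; on the % scale 0 is the no-effect control and ±100 the full control effect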
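Quantitative HTS format, 1536 wells, 200 cells/uL seeded. Compounds: 23 nL, 24 h, 37 °C. Detection: luciferase reagent, luminescence at 12 min RT; decreased signal taken as cytotoxic.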
a7 integrin act: activators of alpha7 integrin expression for muscular dystrophy; alpha7betagal myoblasts, beta-gal FDG fluorescence, 48 h; Potency, µM (series often up to 38.3 µM), without a hit: at the highest dose activation, actives largely listed as activators; 350,000 tested, 0.064% active; AID 624291;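 further: 100% = response of the positive control SU9516; nearly all actives have a fitted effect of over 60% in size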
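Alpha7betagal+/- myoblasts (passage 13) were plated 16-24 hr, then exposed to compounds (1:260 dilution of DMSO stock) for 48 hours at 37C. After MPER lysis, β-galactosidase reporter activity was read as FDG fluorescence (ex 480/em 540) after 30 minutes.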
GLP1R ag: GLP-1 receptor (human) agonism | HEK293 GLP-1R CRE-luciferase, luminescence, 4-6 h; cells express a hypersensitive GLP-1R form | Potency, µM (doses to about 45.6 µM), inactives show at the highest dose activation, hits mostly activators | 380,000 tested, 0.007% active; further: % of control where 0% means no effect
Target sequence (P43220 whole entry, looked up): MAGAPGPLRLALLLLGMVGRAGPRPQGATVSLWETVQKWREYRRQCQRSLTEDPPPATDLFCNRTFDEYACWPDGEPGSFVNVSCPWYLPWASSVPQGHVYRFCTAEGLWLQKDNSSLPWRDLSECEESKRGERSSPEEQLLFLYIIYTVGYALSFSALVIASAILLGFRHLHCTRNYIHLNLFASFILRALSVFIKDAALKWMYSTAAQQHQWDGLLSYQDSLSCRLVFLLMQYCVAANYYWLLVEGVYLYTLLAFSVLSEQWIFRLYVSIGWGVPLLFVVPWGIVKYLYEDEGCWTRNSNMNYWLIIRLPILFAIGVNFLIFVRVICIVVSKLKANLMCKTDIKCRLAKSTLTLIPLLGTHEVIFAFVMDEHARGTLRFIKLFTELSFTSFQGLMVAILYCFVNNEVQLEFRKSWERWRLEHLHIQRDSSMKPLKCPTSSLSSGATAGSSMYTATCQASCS
BRCA1 expr up: BRCA1 expression activation. MCF7-BRCA1-FFLuc reporter, luminescence, 48 h; response scale: scaled: vehicle 0%, 10 µM genistein 100%. Potency, µM (top dose mostly 46.1 µM), for the others: at the top dose activation, actives largely listed as activators. 380,000 tested, 1.1% active. AID 624202; further: nearly all actives have a fitted effect of over 80% in size
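Using MCF7 cells harboring a BRCA1 firefly luciferase reporter, plated 2 h before compound pinning, the screen measured luminescence after 48 h incubation. Responses were normalized to DMSO and 10 microM genistein, then fitted for concentration-effect.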
GLP-1R inv ag: acts as inverse agonist at human GLP-1 receptor. P43220. HEK293 GLP-1R CRE-luciferase, luminescence, 24 h; GLP-1R form is constitutively active. Potency, µM (series often up to 38.3 µM), for inactives: top-dose activity change, negative = inhibition, usual class: inhibitors. 410,000 tested, 1.6% active. AID 624417; further: on the % scale 0 is the no-effect control and ±100 the full control effect; nearly all actives have a fitted effect of over 55% in size
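Seeding at 200 cells/uL, 12 h culture, 24 hr compound treatment, then luciferase reagent and a luminescence read; cells are HEK293 stably expressing a constitutively active GLP-1R plus cAMP-responsive luciferase.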
* hit, by the source's call; ? = inconclusive; / = no result given; [ ] = dose if it differs, or a comment. The call rests on the fitted dose curve; in most records, active means well fitted curve in the direction sought with a large enough effect; inconclusive means small, poorly fitted or top-dose-only effect, or another doubt; inactive means no such curve, though single readings can be large; an effect the other way counts as inactive or inconclusive. Potency means the concentration at half of the fitted maximal effect.

SMILES	HEK293 tox	a7 integrin act	GLP1R ag	BRCA1 expr up	GLP-1R inv ag
CC(C)c1ccc(NC(=O)c2cccn2-c2nnc(N3CCCCC3)s2)cc1	8%	/	/	/	?
COc1ccc2c(CC(=O)OCC(=O)N3CCc4ccccc43)coc2c1	-5%	-18%	-7%	11%	-3%
S=C(Nc1ccc(Cl)cc1)c1nc2ccccc2s1	-32%	-17%	17%	29%	20%
O=C(CSc1cccc[n+]1[O-])c1ccccc1Br	0.79µM*	-67%	3%	66%	?
COc1cccc(NC(=S)NC2CC(C)CC(C)(C)C2)c1 (stereo not given)	?	0%	0%	0%	8.9µM*
Cc1ccc(-n2c(=O)c3c(C)c(C(=O)N(C)C)sc3n(CC(=O)N(C)c3ccccc3)c2=O)cc1C	3%	/	/	/	19%
Cc1cc(Cl)ccc1OCC(=O)Nc1c(Cl)ccc2nsnc12	4%	/	6%	21%	1%
CC(C)=C1C2CCC1C1C(=O)N(NC(=O)COc3ccc(C(C)(C)C)cc3)C(=O)C21 (stereo not given)	5%	16%	-5%	-17%	7.1µM*
O=C(Nc1nnc(C2CCCCC2)s1)c1ccc(Br)s1	-5%	-6%	-10%	5µM*	40%
Cc1ccc2c(Cl)c(C(=O)NCCc3ccccc3)sc2c1	-9%	5%	-4%	3.2µM*	2%
O=C(NCC(c1ccc(F)cc1)N1CCOCC1)c1ccc(OCc2ccccc2)cc1 (stereo not given)	-13%	0%	2%	-28%	10µM*
Cc1ccc(NC(=O)N2CCCN(Cc3ccc(F)cc3)C2)cc1C	?	-60%	-12%	-46%	4µM*
OCCc1ccc(O)c(-n2nc3ccccc3n2)c1	-3%	4%	15%	11µM*	32%
CCN1CCN(CCNC(=O)c2ccc(/C=C3/Sc4ccccc4N(Cc4cccc(Cl)c4)C3=O)cc2)CC1	?	-74%	-7%	-69%	?
CC(=O)Nc1cccc(C(=O)N2CCN(S(=O)(=O)c3ccc(C4CCCCC4)cc3)CC2)c1	-16%	?	10%	-34%	5µM*
Cc1c(C(=O)N2CCCCC2)oc2ccc(Br)cc12	4%	0%	15%	?	?
CC(=O)N1CCc2c(sc3nc(SCC(N)=O)n(-c4ccc(F)c(Cl)c4)c(=O)c23)C1	-1%	/	/	/	2%
Cc1ccc(Cn2c(=O)c3ccccc3n3c(-c4ccccc4)nnc23)cc1	-12%	/	/	/	10%
O=C(Nc1nnc(SCc2cc(=O)n3cc(Cl)ccc3n2)s1)c1cccc(F)c1	-13%	/	/	/	5%
CCOC(=O)c1cc(-c2ccc(F)cc2)n(CCC(=O)NCc2ccc(C)cc2)c1C	-6%	/	/	/	10µM*
COc1ccc(C(=O)C2CCCN(Cc3ccc4nonc4c3)C2)cc1OC (stereo not given)	2%	17%	8%	0%	3%
Cc1cc(=O)n(CC(=O)Nc2ccc(Cl)c(Cl)c2)c(-n2nc(C)cc2C)n1	3%	/	/	/	3%
COc1cc2nc(N3CCCCC3)nc(NC3CC3)c2cc1OC	/	/	/	0%	/
CCOc1ccc(N(CC(=O)NC2CC3CCC2C3)S(=O)(=O)c2ccc(C)cc2)cc1 (stereo not given)	1%	-20%	-3%	-31%	7.9µM*
COC(=O)c1ccc(OCC(=O)c2cccc(OC)c2)cc1	6%	7%	1%	2µM*	-1%
SMILES	HEK293 tox	a7 integrin act	GLP1R ag	BRCA1 expr up	GLP-1R inv ag
CNc1ccc(/C=C(\C#N)c2ccccn2)cc1[N+](=O)[O-]	2%[0.307 µM]	4%	0%	10µM*	3%[0.307 µM]
Cc1ccc2oc(C(=O)Nc3ccc(S(=O)(=O)Nc4onc(C)c4C)cc3)c(C)c2c1	7%	-15%	-1%	11µM*	24%
CN1CCC(N(C)S(=O)(=O)c2ccc(NC(=O)COc3ccc(F)cc3)cc2)CC1	14%	14%	-1%	-11%	?
O=C(O)c1ccc(-c2nc(-c3ccc(Cl)cc3Cl)cs2)cc1	6%	-13%	0%	?	66%
Cc1ccc(-c2cn3c(n2)sc2cc(C(=O)NC4CCCCCC4)ccc23)c(C)c1	2%	/	/	/	1%
CNC(=S)N(CCc1c(C)[nH]c2ccc(C)cc12)Cc1ccco1	2%	-17%	12%	-42%	10µM*
O=C(Nc1cccc(Br)c1)c1ccc(CN2CCc3ccccc3C2)cc1	-15%	-26%	1%	10%	2.2µM*
CCC(=O)c1ccc(OCC(O)Cn2nnc3ccccc32)cc1 (stereo not given)	7%	0%	7%	10µM*	15%
CCc1ccc(Nc2ncnc3nc[nH]c23)cc1	-6%	-12%	1%	?	-15%
CCN1C(=O)/C(=C/N2CCc3ccccc32)SC1=S	-6%	-2%	0%	3.2µM*	15%
C/C(=C\C(=O)c1ccc(Br)cc1)Nc1ccc(Cl)cc1	2%	7%	9%	2.8µM*	?
COc1cccc(NC(=O)N2CCN(c3cccc(C)c3)C(C)C2)c1 (stereo not given)	-8%	1%	1%	43%	10µM*
Cc1ccc(C(=O)NCC(=O)N(C)Cc2ccccc2C)s1	-8%	23%	-5%	11µM*	-9%
COc1ccc(C(=O)N/N=C/C(=O)c2ccccc2)cc1	-12%	-8%	2%	5.6µM*	-11%
Cc1ccc2oc(Nc3nc(-c4ccccc4)cc(=O)[nH]3)nc2c1	-35%	3%	3%	3.5µM*	?
CC(C)C(=O)NCCc1nc2ccccc2n1CCc1ccccc1	10%	12%	4%	-32%	?
CCc1nc2c(OCc3ccc(Cl)cc3)cccn2c1N(C)C(=O)c1ccco1	-23%	/	0%	-62%	10µM*
Cc1cc(C)c(N=C2SCC(=O)N2Cc2ccco2)c(C)c1	6%	-25%	9%	-13%	?
O=C(NC1CCCC1)c1cccc(Oc2ccccc2)c1	-3%	-16%	21%	67%	10µM*
CCN(Cc1nc2ccccc2c(=O)[nH]1)C(=O)COc1ccccc1-c1ccccc1	?	21%	-5%	-4%	11µM*
COc1ccc2c(CC(=O)N3CCc4ccccc43)coc2c1	-1%	9%	24%	3.5µM*	-25%
COc1cccc(CNC(=O)CN(c2ccc(C(C)C)cc2)S(=O)(=O)c2c(C)noc2C)c1	-6%	-8%	0%	-10%	-11%
Cc1cc(C)c2c(ccc3ccccc32)n1	-4%	16%	3%	50%	17%
COc1cc(N(C)C)c(OC)cc1/C=C1\C=Cc2ccccc21	/	/	/	58%	/
COc1ccc(OC)c(CCNC(=O)c2c3c(nc4ccccc24)C(=O)N(C2CCCCC2)C3)c1	4%	/	/	/	-13%
Cc1ccc(NC(=O)CN2C(=O)c3ccccc3Sc3ccc(C(=O)N4CCOCC4)cc32)cc1F	1%	/	/	/	9%
CC1NC(=O)COC1c1ccccc1 (stereo not given)	4%	1%	5%	7%	2%
COC(=O)c1c(C)sc(-c2c(-c3ccc4c(c3)OCCO4)[nH]c3c2c(=O)[nH]c(=O)n3C)c1O	-4%	/	/	/	2%
